Test [1] in a line: NCI Yeast Anticancer Drug Screen. Data for the rad50 strain (AID 155).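 Note: 0% = growth of vehicle-only cultures of the same strain.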 The conditions noted are these: S. cerevisiae rad50 strain growth inhibition, stronger effect = higher value. A digest of the protocol: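 Vehicle-treated cultures provide the reference for the growth inhibition reported for compound-exposed, repair-deficient yeast.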
Test [2] can be described thus: NCI Yeast Anticancer Drug Screen. Data for the mec2-1 strain (AID 157). Conditions: S. cerevisiae mec2-1 strain, stronger effect = higher value. In outline: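 Mutant yeast (mec2-1) grown with compound; growth inhibition relative to vehicle control reported.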
Test [3] in a line: NCI Yeast Anticancer Drug Screen. Data for the sgs1 mgt1 strain (AID 161).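 Note: 0% = growth of cultures given vehicle only.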 The conditions noted are these: S. cerevisiae sgs1 mgt1 strain, stronger effect = higher value. A digest of the protocol: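 Yeast cells carrying a defined DNA-repair defect were exposed to test compounds. Growth inhibition was measured relative to vehicle-treated controls.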
Test [4] is described as follows: NCI Yeast Anticancer Drug Screen. Data for the cln2 rad14 strain (AID 165).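 Note: 0% = growth equal to vehicle treated cultures.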 Conditions: S. cerevisiae cln2 rad14 strain, stronger effect = higher value. A digest of the protocol:
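Readout is yeast growth inhibition versus vehicle-treated controls, using a strain with cln2 and rad14 alterations exposed to compound.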

The nature of test [5]: NCI Yeast Anticancer Drug Screen. Data for the bub3 strain (AID 167). Conditions: S. cerevisiae bub3 mutant strain, stronger effect = higher value. In outline: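 Mutant yeast screening strain plus compound; vehicle-treated cultures serve as the 0% inhibition reference.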
A short description of test [6]: NCI Yeast Anticancer Drug Screen. Data for the mlh1 rad18 strain (AID 175). Conditions: S. cerevisiae mlh1 rad18 strain growth inhibition, stronger effect = higher value. A digest of the protocol:
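Genetically defined yeast (DNA repair-deficient) exposed to compounds; growth inhibition determined relative to vehicle.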

The mark [7] stands for this setting: at 5.0 µM (retest, dose inferred, filed as 0.5).
The mark [8] stands for this setting: at 50.0 µM (retest, dose inferred, filed as 5.0).

Each structure is given as a SMILES string. “And” between values parts separate entries of the source, which are not always exact repeats. Equal entries are not always repeated. Compounds without any hit were thinned out: in the full panel of roughly 79,000, 15% have a hit. Some structures have more than one record in an assay (separate samples or runs), and their calls can disagree. The source made the active and inactive calls. Cut-off read from the data, not from the text of the source: active = growth inhibition above about 70%; inactive = the rest.

As to `CCC[CH2][Sn]1([CH2]CCC)[O]CC[S]1`, the growth inhibition in test [1] (setting [7]) was 83% (active); in test [1] (setting [8]), 99% (active); in test [1] (at 50.0 µM), 99.1% (active); in test [2] (setting [7]), 87% (active); in test [2] (setting [8]), 99% (active); in test [2] (at 50.0 µM), 99% (active). For the same compound, the growth inhibition in test [3] (setting [7]) was 81% (active); in test [3] (setting [8]), 99% (active); in test [3] (at 50.0 µM) it was 98.2% (active); in test [4] (setting [7]), 78% (active); in test [4] (setting [8]), 99% (active); in test [4] (at 50.0 µM), 97.3% (active). Also, the growth inhibition is 87% (active) in test [5] (setting [7]); 99% (active) in test [5] (setting [8]); 96.1% (active) in test [5] (at 50.0 µM); 84% (active) in test [6] (setting [7]); 99% (active) in test [6] (setting [8]); 99.2% (active) in test [6] (at 50.0 µM).

For `C/C(=N\NS(=O)(=O)c1ccc(C)cc1)C(CN1CCOCC1)C(c1ccccc1)c1c(O)c2ccccc2oc1=O` (stereo not drawn), the growth inhibition in test [1] (setting [7]) was 15% (inactive); in test [1] (setting [8]) it was 15% (inactive); in test [1] (at 50.0 µM) it was 88.5% (active); in test [2] (setting [7]), 4% (inactive); in test [2] (setting [8]), 4% (inactive); in test [2] (at 50.0 µM) it was 85.8% (active). Also, the growth inhibition in test [3] (setting [7]) was 15% (inactive); in test [3] (setting [8]), 15% (inactive); in test [3] (at 50.0 µM), 87.4% (active); in test [4] (setting [7]), 5% (inactive); in test [4] (setting [8]), 5% (inactive); in test [4] (at 50.0 µM) it was 89.2% (active). Further, the growth inhibition in test [5] (setting [7]) was 3% (inactive); in test [5] (setting [8]), 3% (inactive); in test [5] (at 50.0 µM), 83.7% (active); in test [6] (setting [7]), 9% (inactive); in test [6] (setting [8]) it was 9% (inactive); in test [6] (at 50.0 µM), 87.6% (active).

`COc1c(Br)cc(/C=C(/C)[N+](=O)[O-])cc1Br`: the growth inhibition was 23% (inactive) in test [1] (setting [7]); 66% (inactive) in test [1] (setting [8]); 91.3% (active) in test [1] (at 50.0 µM); 12% (inactive) in test [2] (setting [7]); 57% (inactive) in test [2] (setting [8]); 92.5% (active) in test [2] (at 50.0 µM). Besides, the growth inhibition is 43% (inactive) in test [3] (setting [7]); 74% (active) in test [3] (setting [8]); 31.8% (inactive) in test [3] (at 50.0 µM); 29% (inactive) in test [4] (setting [7]); 61% (inactive) in test [4] (setting [8]); 71.2% (active) in test [4] (at 50.0 µM). The growth inhibition in test [6] (setting [7]) was 13% (inactive); in test [6] (setting [8]) it was 59% (inactive); in test [6] (at 50.0 µM), 82.3% (active).

As to `CCC[CH2][Sn]1([CH2]CCC)[S]CC[N]1S(=O)(=O)c1ccc(C)cc1`, the growth inhibition in test [1] (setting [7]) is 79% (active); in test [1] (setting [8]), 98% (active); in test [1] (at 50.0 µM) it was 91.8% (active); in test [2] (setting [7]), 85% (active); in test [2] (setting [8]), 99% (active); in test [2] (at 50.0 µM), 94% (active). Besides, the growth inhibition was 77% (active) in test [3] (setting [7]); 99% (active) in test [3] (setting [8]); 92.6% (active) in test [3] (at 50.0 µM); 62% (inactive) in test [4] (setting [7]); 97% (active) in test [4] (setting [8]); 91.5% (active) in test [4] (at 50.0 µM). Moreover, the growth inhibition in test [5] (setting [7]) is 88% (active); in test [5] (setting [8]), 98% (active); in test [5] (at 50.0 µM), 92.3% (active); in test [6] (setting [7]) it was 88% (active); in test [6] (setting [8]), 97% (active); in test [6] (at 50.0 µM), 92% (active).

Turning to `O=P(Nc1ccccc1)(Oc1ccccc1)N1CCN(c2ccccc2)CC1` (stereo not drawn), the growth inhibition is 0% (inactive) in test [1] (setting [7]); 97% (active) in test [1] (setting [8]); 71.2% (active) in test [1] (at 50.0 µM); -29% (inactive) in test [2] (setting [7]); 96% (active) in test [2] (setting [8]); 80.7% (active) in test [2] (at 50.0 µM). Further, the growth inhibition in test [3] (setting [7]) is -32% (inactive); in test [3] (setting [8]) it was 97% (active); in test [3] (at 50.0 µM), 84.5% (active); in test [4] (setting [7]), 22% (inactive); in test [4] (setting [8]), 96% (active); in test [4] (at 50.0 µM), 85.9% (active). In addition, the growth inhibition in test [5] (setting [7]) is 14% (inactive); in test [5] (setting [8]), 96% (active); in test [5] (at 50.0 µM), 87.2% (active); in test [6] (setting [7]), -1% (inactive); in test [6] (setting [8]), 96% (active); in test [6] (at 50.0 µM) it was 86.5% (active).

With `[Br][Hg][CH2]COC[CH2][Hg][Br]`, the growth inhibition was 95% (active) in test [1] (setting [7]); 99% (active) in test [1] (setting [8]); 99.4% (active) in test [1] (at 50.0 µM); 98% (active) in test [2] (setting [7]); 100% (active) in test [2] (setting [8]); 99.6% (active) in test [2] (at 50.0 µM). Further, the growth inhibition in test [3] (setting [7]) was 98% (active); in test [3] (setting [8]) it was 51% (inactive); in test [3] (at 50.0 µM) it was 99.5% (active); in test [4] (setting [7]) it was 83% (active); in test [4] (setting [8]), 99% (active); in test [4] (at 50.0 µM), 98.8% (active). For the same compound, the growth inhibition in test [5] (setting [7]) was 96% (active); in test [5] (setting [8]) it was 99% (active); in test [5] (at 50.0 µM), 99% (active); in test [6] (setting [7]), 95% (active); in test [6] (setting [8]) it was 99% (active); in test [6] (at 50.0 µM) it was 99.1% (active).

In the case of `CC(Cl)CN(C)C` (stereo not drawn), the growth inhibition is 24% (inactive) in test [1] (setting [7]); 74% (active) in test [1] (setting [8]); 75.3% (active) and 30.4% (inactive) in test [1] (at 50.0 µM); -5% (inactive) in test [2] (setting [7]); 13% (inactive) in test [2] (setting [8]); 1.1% (inactive) and -17.4% (inactive) in test [2] (at 50.0 µM). For the same compound, the growth inhibition in test [3] (setting [7]) is 25% (inactive); in test [3] (setting [8]) it was 57% (inactive); in test [3] (at 50.0 µM), 54.5% (inactive) and 33.9% (inactive); in test [4] (setting [7]), -1% (inactive); in test [4] (setting [8]) it was 3% (inactive); in test [4] (at 50.0 µM), -55.5% (inactive) and 7.95% (inactive). Also, the growth inhibition is -8% (inactive) in test [5] (setting [7]); -10% (inactive) in test [5] (setting [8]); -20.4% (inactive) and -16.6% (inactive) in test [5] (at 50.0 µM); 11% (inactive) in test [6] (setting [7]); 37% (inactive) in test [6] (setting [8]); 57% (inactive) and 18.3% (inactive) in test [6] (at 50.0 µM).
